{"source": "the supplement of paper PMC8728848", "binders": {"B1": {"name": "Banana lectin (Musa acuminata) (protein)", "chain": "MNGAIKVGAWGGNGGSAFDMGPAYRIISVKIFSGDVVDGVDVTFTYYGKTETRHYGGSGGTPHEIVLQEGEYLVGMAGEVANYTGAVVLGKLGFSTNKKAYGPFGNTGGTPFSLPIAAGKISGFFGRGGKFLDAIGVYLEPLEHHHHHH"}}, "test_in_all_cases": "glycan array binding signal (z-score within array); higher = stronger binding", "details_in_all_cases": "glycan notation: IUPAC condensed, linker removed; mutation: H84T", "key": {"Fuc(a1-2)Gal(b1-3)GlcNAc": {"biological_target": "Fuc(a1-2)Gal(b1-3)GlcNAc", "how_it_was_run": "(§1)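 The Consortium for Functional Glycomics database supplied 3228 glycan arrays, of which those lacking an available protein sequence were dropped. The binding signal, a within-array Z-score, was averaged across arrays of the same protein sequence and across linkers. Negative scores can be read as non-binding.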"}, "[1]": {"biological_target": "Fuc(a1-2)Gal(b1-3)GlcNAc(b1-2)Man(a1-3)[Fuc(a1-2)Gal(b1-3)GlcNAc(b1-2)Man(a1-6)]Man(b1-4)GlcNAc(b1-4)[Fuc(a1-6)]GlcNAc", "how_it_was_run": "as §1"}, "[2]": {"biological_target": "Fuc(a1-2)Gal(b1-4)GlcNAc(b1-3)Gal(b1-4)GlcNAc(b1-2)Man(a1-3)[Fuc(a1-2)Gal(b1-4)GlcNAc(b1-3)Gal(b1-4)GlcNAc(b1-2)Man(a1-6)]Man(b1-4)GlcNAc(b1-4)GlcNAc", "how_it_was_run": "as §1"}, "[3]": {"biological_target": "Fuc(a1-2)Gal(b1-4)[Fuc(a1-3)]GlcNAc(b1-3)[Neu5Ac(a2-6)Gal(b1-4)GlcNAc(b1-6)]Gal(b1-4)Glc", "how_it_was_run": "as §1"}, "[4]": {"biological_target": "Fuc(a1-2)[GalNAc(a1-3)]Gal(b1-3)GalNAc(b1-3)Gal(a1-4)Gal(b1-4)Glc", "how_it_was_run": "as §1"}, "Fuc(a1-3)GlcNAc": {"biological_target": "Fuc(a1-3)GlcNAc", "how_it_was_run": "as §1"}, "Fuc(b1-3)GlcNAc": {"biological_target": "Fuc(b1-3)GlcNAc", "how_it_was_run": "as §1"}, "[5]": {"biological_target": "Gal(a1-3)Gal(b1-3)[Fuc(a1-4)]GlcNAc(b1-2)Man(a1-3)[Gal(a1-3)Gal(b1-3)[Fuc(a1-4)]GlcNAc(b1-2)Man(a1-6)]Man(b1-4)GlcNAc(b1-4)GlcNAc", "how_it_was_run": "as §1"}, "[6]": {"biological_target": "Gal(b1-3)GlcNAc(b1-6)GalNAc", "how_it_was_run": "as §1"}, "[7]": {"biological_target": "Gal(b1-3)[Neu5Ac(a2-6)]GalNAc", "how_it_was_run": "as §1"}, "[8]": {"biological_target": "Gal(b1-4)GlcNAc(b1-2)[Gal(b1-4)GlcNAc(b1-6)]Man(a1-6)[GlcNAc(b1-4)][Gal(b1-4)GlcNAc(b1-2)Man(a1-3)]Man(b1-4)GlcNAc(b1-4)GlcNAc", "how_it_was_run": "as §1"}, "[9]": {"biological_target": "Gal(b1-4)GlcNAc(b1-6)Gal(b1-4)GlcNAc", "how_it_was_run": "as §1"}, "[10]": {"biological_target": "Gal3S(b1-4)[Fuc(a1-3)]GlcNAc6S", "how_it_was_run": "as §1"}, "[11]": {"biological_target": "GlcNAc(a1-4)Gal(b1-4)GalNAc", "how_it_was_run": "as §1"}, "[12]": {"biological_target": "GlcNAc(b1-3)Gal(b1-4)GlcNAc(b1-3)Gal(b1-4)GlcNAc(b1-3)Gal(b1-4)GlcNAc(b1-2)Man(a1-3)[GlcNAc(b1-3)Gal(b1-4)GlcNAc(b1-3)Gal(b1-4)GlcNAc(b1-3)Gal(b1-4)GlcNAc(b1-2)Man(a1-6)]Man(b1-4)GlcNAc(b1-4)[Fuc(a1-6)]GlcNAc", "how_it_was_run": "as §1"}, "[13]": {"biological_target": "GlcNAc6S(b1-3)Gal(b1-4)GlcNAc", "how_it_was_run": "as §1"}, "Kdn(a2-3)Gal(b1-4)GlcNAc": {"biological_target": "Kdn(a2-3)Gal(b1-4)GlcNAc", "how_it_was_run": "as §1"}, "[14]": {"biological_target": "Man(a1-2)Man(a1-2)Man(a1-6)[Man(a1-3)]Man", "how_it_was_run": "as §1"}, "[15]": {"biological_target": "Man(a1-2)Man(a1-3)[Man(a1-2)Man(a1-6)]Man", "how_it_was_run": "as §1"}, "[16]": {"biological_target": "Man(a1-2)Man(a1-3)[Man(a1-2)Man(a1-6)]Man(a1-6)[Man(a1-2)Man(a1-2)Man(a1-3)]Man", "how_it_was_run": "as §1"}, "[17]": {"biological_target": "Man(a1-2)Man(a1-3)[Man(a1-2)Man(a1-6)]Man(a1-6)[Man(a1-2)Man(a1-2)Man(a1-3)]Man(b1-4)GlcNAc(b1-4)GlcNAc", "how_it_was_run": "as §1"}, "[18]": {"biological_target": "Man(a1-2)Man(a1-3)[Man(a1-6)]Man(a1-6)[Man(a1-2)Man(a1-3)]Man(b1-4)GlcNAc(b1-4)GlcNAc", "how_it_was_run": "as §1"}, "[19]": {"biological_target": "Man(a1-2)Man(a1-6)[Man(a1-3)]Man(a1-6)[Man(a1-2)Man(a1-2)Man(a1-3)]Man", "how_it_was_run": "as §1"}, "[20]": {"biological_target": "Man(a1-2)Man(a1-6)[Man(a1-3)]Man(a1-6)[Man(a1-2)Man(a1-2)Man(a1-3)]Man(b1-4)GlcNAc(b1-4)GlcNAc", "how_it_was_run": "as §1"}, "Man(a1-3)[Man(a1-6)]Man": {"biological_target": "Man(a1-3)[Man(a1-6)]Man", "how_it_was_run": "as §1"}, "[21]": {"biological_target": "Man(a1-3)[Man(a1-6)]Man(a1-6)[Man(a1-2)Man(a1-3)]Man(b1-4)GlcNAc(b1-4)GlcNAc", "how_it_was_run": "as §1"}, "[22]": {"biological_target": "Man(a1-3)[Man(a1-6)]Man(a1-6)[Man(a1-3)]Man(b1-4)GlcNAc(b1-4)GlcNAc", "how_it_was_run": "as §1"}, "[23]": {"biological_target": "Man(a1-3)[Man(a1-6)]Man(b1-4)GlcNAc(b1-4)GlcNAc", "how_it_was_run": "as §1"}, "[24]": {"biological_target": "Man(a1-3)[Man(a1-6)]Man(b1-4)GlcNAc(b1-4)[Fuc(a1-6)]GlcNAc", "how_it_was_run": "as §1"}, "Neu5Ac(a2-3)Gal": {"biological_target": "Neu5Ac(a2-3)Gal", "how_it_was_run": "as §1"}, "[25]": {"biological_target": "Neu5Ac(a2-3)Gal(b1-4)GlcNAc(b1-2)Man", "how_it_was_run": "as §1"}, "[26]": {"biological_target": "Neu5Ac(a2-3)Gal(b1-4)GlcNAc(b1-2)Man(a1-3)[Neu5Ac(a2-3)Gal(b1-4)GlcNAc(b1-2)Man(a1-6)]Man(b1-4)GlcNAc(b1-4)GlcNAc", "how_it_was_run": "as §1"}, "[27]": {"biological_target": "Neu5Ac(a2-3)Gal(b1-4)GlcNAc(b1-3)Gal(b1-3)GlcNAc", "how_it_was_run": "as §1"}, "[28]": {"biological_target": "Neu5Ac(a2-3)Gal(b1-4)GlcNAc(b1-3)Gal(b1-4)GlcNAc(b1-3)[Neu5Ac(a2-3)Gal(b1-4)GlcNAc(b1-3)Gal(b1-4)GlcNAc(b1-6)]GalNAc", "how_it_was_run": "as §1"}, "[29]": {"biological_target": "Neu5Ac(a2-3)Gal(b1-4)GlcNAc(b1-3)Gal(b1-4)[Fuc(a1-3)]GlcNAc", "how_it_was_run": "as §1"}, "[30]": {"biological_target": "Neu5Ac(a2-3)Gal(b1-4)[Fuc(a1-3)]GlcNAc", "how_it_was_run": "as §1"}, "[31]": {"biological_target": "Neu5Ac(a2-3)Gal(b1-4)[Fuc(a1-3)]GlcNAc(b1-6)[Gal(b1-3)]GalNAc", "how_it_was_run": "as §1"}, "[32]": {"biological_target": "Neu5Ac(a2-6)Gal(b1-4)GlcNAc(b1-2)Man(a1-3)[Man(a1-6)]Man(b1-4)GlcNAc(b1-4)GlcNAc", "how_it_was_run": "as §1"}, "[33]": {"biological_target": "Neu5Ac(a2-6)Gal(b1-4)GlcNAc(b1-2)[Neu5Ac(a2-6)Gal(b1-4)GlcNAc(b1-4)]Man(a1-3)[GlcNAc(b1-4)][Neu5Ac(a2-6)Gal(b1-4)GlcNAc(b1-4)Man(a1-6)]Man(b1-4)GlcNAc(b1-4)GlcNAc", "how_it_was_run": "as §1"}, "[34]": {"biological_target": "Neu5Ac(b2-6)Gal(b1-4)GlcNAc", "how_it_was_run": "as §1"}, "[35]": {"biological_target": "Neu5Gc(a2-8)Neu5Gc(a2-3)Gal(b1-4)GlcNAc", "how_it_was_run": "as §1"}}, "note": "The full list was thinned out, with the strongest signals kept by preference."}
{"binder": "B1", "values": [{"measurement": "glycan array binding signal (z-score)", "setting": "Fuc(a1-2)Gal(b1-3)GlcNAc", "value": -0.164}, {"measurement": "glycan array binding signal (z-score)", "setting": "[1]", "value": -0.026}, {"measurement": "glycan array binding signal (z-score)", "setting": "[2]", "value": -0.09}, {"measurement": "glycan array binding signal (z-score)", "setting": "[3]", "value": -0.193}, {"measurement": "glycan array binding signal (z-score)", "setting": "[4]", "value": -0.165}, {"measurement": "glycan array binding signal (z-score)", "setting": "Fuc(a1-3)GlcNAc", "value": -0.218}, {"measurement": "glycan array binding signal (z-score)", "setting": "Fuc(b1-3)GlcNAc", "value": -0.189}, {"measurement": "glycan array binding signal (z-score)", "setting": "[5]", "value": 0.562}, {"measurement": "glycan array binding signal (z-score)", "setting": "[6]", "value": -0.155}, {"measurement": "glycan array binding signal (z-score)", "setting": "[7]", "value": -0.154}, {"measurement": "glycan array binding signal (z-score)", "setting": "[8]", "value": -0.098}, {"measurement": "glycan array binding signal (z-score)", "setting": "[9]", "value": -0.206}, {"measurement": "glycan array binding signal (z-score)", "setting": "[10]", "value": -0.177}, {"measurement": "glycan array binding signal (z-score)", "setting": "[11]", "value": -0.184}, {"measurement": "glycan array binding signal (z-score)", "setting": "[12]", "value": -0.082}, {"measurement": "glycan array binding signal (z-score)", "setting": "[13]", "value": -0.199}, {"measurement": "glycan array binding signal (z-score)", "setting": "Kdn(a2-3)Gal(b1-4)GlcNAc", "value": -0.189}, {"measurement": "glycan array binding signal (z-score)", "setting": "[14]", "value": 8.2}, {"measurement": "glycan array binding signal (z-score)", "setting": "[15]", "value": 2.21}, {"measurement": "glycan array binding signal (z-score)", "setting": "[16]", "value": 7.07}, {"measurement": "glycan array binding signal (z-score)", "setting": "[17]", "value": 5.46}, {"measurement": "glycan array binding signal (z-score)", "setting": "[18]", "value": 4.86}, {"measurement": "glycan array binding signal (z-score)", "setting": "[19]", "value": 5.72}, {"measurement": "glycan array binding signal (z-score)", "setting": "[20]", "value": 10.1}, {"measurement": "glycan array binding signal (z-score)", "setting": "Man(a1-3)[Man(a1-6)]Man", "value": 6.01}, {"measurement": "glycan array binding signal (z-score)", "setting": "[21]", "value": 11.3}, {"measurement": "glycan array binding signal (z-score)", "setting": "[22]", "value": 5.96}, {"measurement": "glycan array binding signal (z-score)", "setting": "[23]", "value": 4.6}, {"measurement": "glycan array binding signal (z-score)", "setting": "[24]", "value": 1.98}, {"measurement": "glycan array binding signal (z-score)", "setting": "Neu5Ac(a2-3)Gal", "value": -0.212}, {"measurement": "glycan array binding signal (z-score)", "setting": "[25]", "value": -0.188}, {"measurement": "glycan array binding signal (z-score)", "setting": "[26]", "value": -0.182}, {"measurement": "glycan array binding signal (z-score)", "setting": "[27]", "value": -0.175}, {"measurement": "glycan array binding signal (z-score)", "setting": "[28]", "value": -0.109}, {"measurement": "glycan array binding signal (z-score)", "setting": "[29]", "value": -0.179}, {"measurement": "glycan array binding signal (z-score)", "setting": "[30]", "value": -0.19}, {"measurement": "glycan array binding signal (z-score)", "setting": "[31]", "value": -0.16}, {"measurement": "glycan array binding signal (z-score)", "setting": "[32]", "value": 0.399}, {"measurement": "glycan array binding signal (z-score)", "setting": "[33]", "value": -0.177}, {"measurement": "glycan array binding signal (z-score)", "setting": "[34]", "value": -0.184}, {"measurement": "glycan array binding signal (z-score)", "setting": "[35]", "value": -0.162}]}
